TPT1 inh: inhibitors of Candida albicans tRNA 2'-phosphotransferase TPT1; recombinant caTPT1, FP RNA substrate dephosphorylation; inhibition, % at 5 µM; 300,000 tested, 0.81% active; AID 1962;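 active means inhibition above the mean of all tested compounds plus 3 SD, set per screening campaign, cut at about 24% in these data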;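 further: plate controls were DMSO alone for no effect and ferristatin control at 100 nM for full effect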
IDE inh: cellular human IDE inhibition. P14735. inhibition, % at 5.59 µM. 320,000 tested, 0.41% active. HEK cells, FAbetaB cleavage, fluorescence polarization. AID 434962;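 active means percent inhibition above the average of all tested compounds plus 3 SD, set per screening campaign, cut at about 16% in these data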;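 further: IDE supplied by intact live HEK cells; FP after avidin binding of uncleaved biotin substrate so inhibition keeps polarization high; 0% = DMSO wells and 100% = 60 µM reference IDE inhibitor Ii1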
IDE act: IDE (human) activation, cell-based; HEK cells, FAbeta-B cleavage, fluorescence polarization; 0% vehicle, 100% cell-free pure enzyme wells; activation, % at 5.96 µM; 340,000 tested, 0.073% active; AID 493087;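 active means activation above the mean of all tested compounds plus 3 SD, set per screening campaign, cut at about 17% in these data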
CRFBP-R2 agonist: CRF-BP/CRF-R2 complex agonism; HEK293 CRF-R2/CRF-BP, calcium dye fluorescence (FLIPR); percent of saturating CRF peptide response; activation, % at 13.2 µM; 350,000 tested, 0.46% active; AID 588473;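 active means activation of at least 50%, plus an integration ratio under a set limit after plate pattern correction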;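 further: plate controls were neutral control wells without compound for no effect and CRF at EC100 for full effect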
HNF4A DNA FP: change in binding of human HNF4 alpha to DNA. activity change, % at 10 µM. 360,000 tested, 0.3% active. HNF4a-FITC DNA binding, fluorescence polarization, 1 h. AID 1224865; in the data active means activity change above about 30%, passing the limit was not always enough
Target sequence (P41235 whole entry, looked up): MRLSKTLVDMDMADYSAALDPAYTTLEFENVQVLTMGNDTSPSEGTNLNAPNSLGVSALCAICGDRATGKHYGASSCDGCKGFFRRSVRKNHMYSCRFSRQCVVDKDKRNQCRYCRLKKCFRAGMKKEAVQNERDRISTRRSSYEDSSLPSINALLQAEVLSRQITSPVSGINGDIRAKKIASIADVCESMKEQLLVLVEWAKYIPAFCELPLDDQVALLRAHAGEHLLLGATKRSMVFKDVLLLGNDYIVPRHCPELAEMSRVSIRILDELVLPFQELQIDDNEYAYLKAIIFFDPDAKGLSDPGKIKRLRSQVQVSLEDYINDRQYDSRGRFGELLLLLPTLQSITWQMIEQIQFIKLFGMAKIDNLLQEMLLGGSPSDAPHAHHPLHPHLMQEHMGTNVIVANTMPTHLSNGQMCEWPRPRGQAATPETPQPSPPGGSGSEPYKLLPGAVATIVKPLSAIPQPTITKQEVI
IDE cell inh cf: cellular human IDE inhibition, confirmation. shares compounds with IDE inh. HEK cells, FAbetaB cleavage, fluorescence polarization. inhibition, % at 5.59 µM. 1,200 tested, 51% active. AID 435028;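 active means mean inhibition across triplicate wells above the cutoff set by the earlier primary insulin-degrading enzyme screen, cut at about 16% in these data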;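 further: 0% = DMSO wells and 100% = 60 µM reference IDE inhibitor Ii1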
HEK293 tox: kills HEK cells in IDE inhibitor counter-screen. inhibition, % at 5.59 µM. shares compounds with IDE inh. HEK293 cytotoxicity, ATP luminescence. 1,200 tested, 28% active; in the data active means inhibition above about 22%;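 further: 0% = vehicle wells and 100% = reference cytotoxic drug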
* = called active by the depositor; . = no result shown. Sampled rows, rich in hits. Any-hit rate of the full collection: about 1.4%.

SMILES	TPT1 inh	IDE inh	IDE act	CRFBP-R2 agonist	HNF4A DNA FP	IDE cell inh cf	HEK293 tox
Cc1cccc(N2C(=O)c3cccc4c(N(C)CCO)ccc(c34)C2=O)c1	-29	79*	-72	191*	-78	110*	13
Cc1ccc2nc(-c3ccc(SCC(=O)N4CCc5ccccc54)nc3)[nH]c2c1	-1	26*	-24	-1	8	10	13
O=S(=O)(c1ccccc1OC(F)(F)F)N1CCN(c2ccnc3cc(Cl)ccc23)CC1	2	15	-20	3	-3	.	.
COc1ccc(NC(=O)c2sc3nc(Cc4ccccc4)cc(C(F)(F)F)c3c2N)cc1OC	5	-2	7	5	3	.	.
CCOc1ccc(OCCCCNC(C)(C)C)cc1	-4	6	0	0	-2	.	.
COc1ccc2nc3sc(C(=O)NCCCN4CCc5ccccc5C4)cc3cc2c1	-3	20*	-8	-2	0	3	11
Cn1cnnc1SCC(=O)N1N=C2/C(=C/c3ccco3)CCCC2C1c1ccco1 (configuration not stated)	-1	17*	-24	-2	-3	9	13
CNC(=O)C(=O)NCC1OCCN1S(=O)(=O)c1ccc([N+](=O)[O-])cc1 (configuration not stated)	0	-1	4	2	1	.	.
O=C(COc1ccc2c3c(c(=O)oc2c1)CCCC3)NCCCN1CCOCC1	-3	7	4	0	2	.	.
COc1ccc(NC(=O)NNC(=O)C(C)Oc2ccc3ccccc3c2)cc1OC (configuration not stated)	0	2	4	0	-3	.	.
Cn1c(SCC(=O)c2ccc3c(c2)Cc2ccccc2-3)nnc1-c1ccccc1	-2	28*	-44	2	3	14	12
Cc1ccc(OCCSc2nnc(-c3cccs3)n2C)cc1	-2	20*	-20	0	-2	8	6
N#CC1=C(N)Oc2cc(O)c(Cl)cc2C1c1cccnc1 (configuration not stated)	.	.	-46	22	9	.	.
Cn1c(SCc2nc(-c3ccc(Cl)cc3)no2)nnc1-c1cccs1	-2	16*	-13	-1	-5	8	9
CCCN1C(=O)/C(=C/c2c(N3CCNC(=O)C3CC(=O)OCC)nc3c(C)cccn3c2=O)SC1=S (configuration not stated)	137*	65*	-130	191*	3	29*	32*
CCCCOc1ncnc2c1[nH]c1ccc(OC)cc12	0	21*	.	-1	.	3	38*
O=c1cc[nH]c2cc(Cl)ccc12	-2	1	4	-3	0	.	.
CC1=CC(C)(C)Nc2ccc(OC(=O)c3ccco3)cc21	-2	50*	-5	0	2	42*	120*
Cc1cc2nc(-c3ccc(SCc4ccc(C#N)cc4)nc3)[nH]c2cc1C	-3	17*	-10	1	-2	4	20
CCOc1ccc2nc(SCC3CC3(Cl)Cl)[nH]c2c1 (configuration not stated)	1	16*	5	0	0	4	29*
CN(CCc1ccccc1)C(=O)c1ccc(NC(=O)Cc2cccc(NC(=O)C3CCN(C(=O)c4ccccc4)CC3)c2)cc1	.	.	2	0	-1	.	.
CCOc1ccccc1NC(=O)CSc1nnc2ccc(-c3ccncc3)nn12	-2	22*	-16	-1	0	9	9
Cc1nc2ccccc2c(=O)n1-c1ccc(NS(=O)(=O)c2ccc(F)cc2)cc1	-3	22*	-9	-2	1	6	10
Cc1cc(NC(=O)OC2CCCCC2)ccc1[N+](=O)[O-]	-2	3	2	3	-1	.	.
CCCCCCCCCCCn1nnnc1N	.	.	4	0	6	.	.
SMILES	TPT1 inh	IDE inh	IDE act	CRFBP-R2 agonist	HNF4A DNA FP	IDE cell inh cf	HEK293 tox
C=CCOCC(O)Cn1c(N2CCCC2)nc2c1c(=O)[nH]c(=O)n2C (configuration not stated)	1	-1	2	0	2	.	.
COC(=O)c1ccc(C2C(C#N)=C(N)Oc3cc(O)ccc32)cc1 (configuration not stated)	23	24*	0	20	5	3	8
O=C1OC(COCC#Cc2ccccc2)CN1c1ccccc1 (configuration not stated)	.	.	.	13	-1	.	.
CCOC(=O)CC1C(=O)NCCN1c1nc2ccc(C)cn2c(=O)c1/C=C1\SC(=S)N(CC(C)C)C1=O (configuration not stated)	122*	56*	-186	189*	85	58*	10
O=C1NC(=S)CN1c1ccccc1	-19	24*	-31	1	-2	5	7
N#Cc1cccc(S(=O)(=O)N2CCN(c3ccnc4cc(Cl)ccc34)CC2)c1	3	20*	-34	7	-2	8	17
COCc1cc(C)nc2sc(C(=O)Nc3cccc(OC)c3)c(N)c12	2	1	1	0	-1	.	.
Cc1[nH]n(-c2ccccc2)c(=S)c1C=Nc1ccc([N+](=O)[O-])cc1	-1	20*	-33	-1	3	3	18
CC(C)c1cccc(-c2ccc3c(c2)S(=O)(=O)c2cccc(C(=O)NC4CCCC4)c2C3=O)c1	.	8	4	0	-3	.	.
O=c1[nH]c(Nc2ccccc2)cc2ccccc12	21	19*	-17	63*	-1	0	12
COc1ccc2nc3sc(C(=O)N4CCN(C)CC4)cc3cc2c1	-1	5	3	3	-1	.	.
COc1ccc(Cl)cc1NC(=O)CN(C)C(=O)Cc1ccc2c(c1)CCC2	1	18*	-8	-1	4	19*	13
N#CC1=C(N)Oc2cc(O)ccc2C1c1cccnc1 (configuration not stated)	8	82*	-35	4	9	14	7
Cc1c(C(=O)NCc2ccccn2)sc2nc(-c3ccc(F)cc3)cn12	-3	20*	-11	2	-3	11	62*
Cc1cc(CSc2ccccc2)ccc1NC(=O)c1ccc(CN2CCOCC2)cc1	1	25*	-11	4	-1	9	75*
Cc1sc2ccc3sccc3c2[n+]1C	-3	20*	-23	1	-3	4	5
COc1ccccc1NC(=O)N1CCN(c2ccnc3cc(Cl)ccc23)CC1	1	23*	-28	-2	-1	15	12
O=C(COCc1cc(-c2ccc3c(c2)OCO3)on1)N1CCN(c2cccc(C(F)(F)F)c2)CC1	0	3	5	5	-1	.	.
COc1cccc(N2CCN(C(=O)CCNS(=O)(=O)c3ccc(F)c(F)c3)CC2)c1	.	1	0	0	1	.	.
O=C(NCCN1CCOCC1)c1cccc(S(=O)(=O)Nc2ccc(Br)cc2)c1	.	-3	1	0	2	.	.
COC(=O)C1C/C(=N\NS(=O)(=O)c2ccc(C)cc2)c2sccc2C1 (configuration not stated)	-4	-2	0	-1	-2	.	.
COc1ccc([C@@H](OC)[C@@]2(Cc3ccc(O)cc3)N=C(N)N(C)C2=O)cc1	.	-5	4	-1	2	.	.

Compound activity (PubChem)
